The supplement of paper PMC9801561
± gives the standard deviation of the averaged measurements.

These compounds were tested on Escherichia coli Nissle 1917 (assay: area under OmniLog respiration curve over 48 h (OmniLog units x h); higher = more growth / nutrient utilisation; extreme values may be limits of the assay). Conditions: nutrient role: sole phosphorus source (pyruvate carbon); incubation: 48 h, 37 °C.
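Throughout, for DuctApe activity index of respiration/growth curve (0 no growth to 9 maximum): biolog PM4 phosphorus and sulfur plates, tetrazolium violet dye reduction read in the OmniLog every 15 min, kinetic curves scored by DuctApe, each plate run in triplicate.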

Area under OmniLog respiration curve, 9010 ± 860:
O=P(O)(O)OC[C@H](O)CO (racemic) [DL-a-Glycerol Phosphate]

Area under OmniLog respiration curve, 8060 ± 560:
O=P(O)(O)O[C@H]1O[C@H](CO)[C@@H](O)[C@H](O)[C@H]1O [D-Glucose-1-Phosphate]

Area under OmniLog respiration curve, 8680 ± 490:
O=C[C@H](O)[C@@H](O)[C@H](O)[C@H](O)COP(=O)(O)O [D-Glucose-6-Phosphate]

Each compound was assayed on Escherichia coli Nissle 1917 (assay: DuctApe activity index of respiration/growth curve (0 no growth to 9 maximum) (index 0-9); higher = more growth / nutrient utilisation, active = 3 or more; extreme values may be limits of the assay). Conditions: nutrient role: C-Source, amino acid; incubation: 48 h, 37 °C.

DuctApe activity index, active:
C[C@H](N)C(=O)NCC(=O)O 7.67
C[C@@H](O)[C@H](N)C(=O)O [L-Threonine] 8
N[C@@H](CC(=O)O)C(=O)O [L-Aspartic acid] 8.67
N[C@@H](CCC(=O)O)C(=O)O [L-Glutamic acid] 7.67
C[C@@H](N)C(=O)O [D-Alanine] 8
C[C@H](N)C(=O)O [L-Alanine] 8
NC(=O)CC[C@H](N)C(=O)O [L-Glutamine] 8.33
NCC(=O)N[C@@H](CCC(=O)O)C(=O)O 7.67
N[C@H](CO)C(=O)O [D-Serine] 8.67
O=C(O)[C@@H]1CCCN1 [L-Proline] 8.67
NC(=O)C[C@H](N)C(=O)O [L-Asparagine] 8.67
N[C@@H](CO)C(=O)O [L-Serine] 8.67

DuctApe activity index, inactive:
N[C@@H](Cc1c[nH]cn1)C(=O)O [L-Histidine] 0
NCCCC[C@H](N)C(=O)O [L-Lysine] 0
NCC(=O)O [Glycine] 0
CSCC[C@H](N)C(=O)O [L-Methionine] 0
CC[C@H](C)[C@H](N)C(=O)O [L-Isoleucine] 0
N=C(N)NCCC[C@H](N)C(=O)O [L-Arginine] 0
O=C1CC[C@@H](C(=O)O)N1 [L-Pyroglutamic acid] 0
CC(=O)N[C@@H](CCC(=O)O)C(=O)O [N-Acetyl-L-Glutamic acid] 0
N[C@@H](Cc1ccccc1)C(=O)O [L-Phenylalanine] 0
CC(C)[C@H](N)C(=O)O [L-Valine] 0
CC(C)C[C@H](N)C(=O)O [L-Leucine] 0
NCCC[C@H](N)C(=O)O [L-Ornithine] 0
